Test results from PubChem BioAssay (NCI).
Several values for one entry are separate records, joined by “and”; a condition that tells them apart may be missing. Equal values may be shown once. Compounds without any hit were thinned out: in the full panel of roughly 79,000, 15% have a hit. Some structures have more than one record in an assay (separate samples or runs), and their calls can disagree. Activity calls are given as the source filed them. Rule as the data show it: active = growth inhibition above about 70%; inactive = the rest.

How the values were obtained:
[1] = NCI Yeast Anticancer Drug Screen. Data for the rad50 strain (AID 155);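 also: 0% = growth of vehicle-only cultures of the same strain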; conditions: S. cerevisiae rad50 strain growth inhibition, stronger effect = higher value
Method in brief: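 DNA repair mutant yeast, compound exposure, growth read-out; inhibition is taken relative to vehicle.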

[2] = NCI Yeast Anticancer Drug Screen. Data for the mec2-1 strain (AID 157); conditions: S. cerevisiae mec2-1 strain, stronger effect = higher value
Method in brief: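 Test agents were screened against the mec2-1 yeast strain, with defined DNA repair or cell cycle alteration. Growth was scored as inhibition against vehicle-only controls.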

[3] = NCI Yeast Anticancer Drug Screen. Data for the sgs1 mgt1 strain (AID 161);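 also: 0% = growth of cultures given vehicle only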; conditions: S. cerevisiae sgs1 mgt1 strain, stronger effect = higher value
Method in brief: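 Test agents were incubated with a DNA-repair-mutant yeast strain. Growth was then read and compared against vehicle-treated controls.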

[4] = NCI Yeast Anticancer Drug Screen. Data for the cln2 rad14 strain (AID 165);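 also: 0% = growth equal to vehicle treated cultures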; conditions: S. cerevisiae cln2 rad14 strain, stronger effect = higher value
Method in brief: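 Growth of compound-exposed yeast (cln2 rad14 genotype) measured and expressed as inhibition relative to vehicle.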

[5] = NCI Yeast Anticancer Drug Screen. Data for the bub3 strain (AID 167); conditions: S. cerevisiae bub3 mutant strain, stronger effect = higher value
Method in brief: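 In this screen, a yeast mutant lacking normal mitotic checkpoint function is challenged with compound. Relative growth versus vehicle gives the inhibition value.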

[6] = NCI Yeast Anticancer Drug Screen. Data for the mlh1 rad18 strain (AID 175); conditions: S. cerevisiae mlh1 rad18 strain growth inhibition, stronger effect = higher value
Method in brief: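 In this whole-cell yeast screen, a strain with altered DNA damage repair is challenged with compound, and its growth is measured against matched vehicle-treated controls.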

[7] = at 5.0 µM (retest, dose inferred, filed as 0.5)
[8] = at 50.0 µM (retest, dose inferred, filed as 5.0)

Compound | growth inhibition [1, 7] | growth inhibition [1, 8] | growth inhibition ([1]; at 50.0 µM) | growth inhibition [2, 7] | growth inhibition [2, 8] | growth inhibition ([2]; at 50.0 µM) | growth inhibition [3, 7] | growth inhibition [3, 8] | growth inhibition ([3]; at 50.0 µM) | growth inhibition [4, 7] | growth inhibition [4, 8] | growth inhibition ([4]; at 50.0 µM) | growth inhibition [5, 7] | growth inhibition [5, 8] | growth inhibition ([5]; at 50.0 µM) | growth inhibition [6, 7] | growth inhibition [6, 8] | growth inhibition ([6]; at 50.0 µM)
Fc1cccc(NC(=S)SCc2ccc(Cl)c(Cl)c2)c1 | 8% (inactive) | 94% (active) | 98.2% (active) | 3% (inactive) | 93% (active) | 99.2% (active) | 6% (inactive) | 98% (active) | 99% (active) | -7% (inactive) | 85% (active) | 98.8% (active) | 0% (inactive) | 95% (active) | 98% (active) | 4% (inactive) | 96% (active) | 99% (active)
c1cc2c3c(c1)c1cc4c(cc1c[n+]3CC2)OCO4 | 14% (inactive) | 38% (inactive) | 89.9% (active) | 23% (inactive) | 36% (inactive) | 92.5% (active) | 25% (inactive) | 41% (inactive) | 92.1% (active) | 13% (inactive) | 18% (inactive) | 90.8% (active) | 2% (inactive) | 20% (inactive) | 90.8% (active) | 25% (inactive) | 51% (inactive) | 90.9% (active)
CCCCCCCCCCCCCCCCCCOCC(O)CO (stereo not given) | 0% (inactive) | -1% (inactive) | 45.5% (inactive) | -2% (inactive) | -1% (inactive) | 55.6% (inactive) | -1% (inactive) | -1% (inactive) | 62.6% (inactive) | -1% (inactive) | -7% (inactive) | 34.2% (inactive) | 2% (inactive) | -1% (inactive) | 64.7% (inactive) | -3% (inactive) | -13% (inactive) | 57% (inactive)
CCCCCC[C@H](C/C=C\CCCCCCCC(=O)OC)OC(C)=O | -6% (inactive) | 27% (inactive) | -0.2% (inactive) and -4.1% (inactive) | -4% (inactive) | 69% (inactive) | 2.25% (inactive) and -0.75% (inactive) | -6% (inactive) | 42% (inactive) | 29.2% (inactive) and -40.8% (inactive) | -1% (inactive) | -4% (inactive) | 73.5% (active) and 54.6% (inactive) | -6% (inactive) | 92% (active) | 3.65% (inactive) and -26.2% (inactive) | -3% (inactive) | 21% (inactive) | 9.45% (inactive) and -22.9% (inactive)
CN(C)/C=C1\CCc2ccc([N+](=O)[O-])cc2C1=O | 19% (inactive) | 21% (inactive) | 6.9% (inactive) | 17% (inactive) | 25% (inactive) | 0.45% (inactive) | 24% (inactive) | 29% (inactive) | 16.4% (inactive) | 31% (inactive) | 17% (inactive) | 12.1% (inactive) | 26% (inactive) | 19% (inactive) | 21.4% (inactive) | 29% (inactive) | 35% (inactive) | -28.4% (inactive)
Fc1ccc2nc3ccccc3nc2c1 | 3% (inactive) | 40% (inactive) | 77.5% (active) | 5% (inactive) | 27% (inactive) | 49.2% (inactive) | 0% (inactive) | 10% (inactive) | 22.6% (inactive) | -6% (inactive) | 10% (inactive) | 29.5% (inactive) | 5% (inactive) | 24% (inactive) | 42.5% (inactive) | 2% (inactive) | 27% (inactive) | 76.3% (active)
Cc1c2cc[n+](C)cc2c(C)c2c1[nH]c1ccccc12 | 28% (inactive) | 68% (inactive) | 27.5% (inactive) and 40.4% (inactive) | 18% (inactive) | 22% (inactive) | 29.2% (inactive) and -21.1% (inactive) | 28% (inactive) | 36% (inactive) | 75.7% (active) and -25% (inactive) | 27% (inactive) | 32% (inactive) | 23.8% (inactive) and 2.8% (inactive) | 12% (inactive) | 31% (inactive) | 62.8% (inactive) and -38.5% (inactive) | 16% (inactive) | 39% (inactive) | 54.5% (inactive) and 26.9% (inactive)
Cc1cccc2c1Oc1cc(Cl)ccc1C2NC(=O)CCN1CCCCC1 (stereo not given) | -22% (inactive) | 24% (inactive) | 85.2% (active) | -12% (inactive) | 3% (inactive) | 25.9% (inactive) | -6% (inactive) | 21% (inactive) | 86.3% (active) | 27% (inactive) | 26% (inactive) | 65.7% (inactive) | 16% (inactive) | 20% (inactive) | -14.7% (inactive) | 14% (inactive) | 57% (inactive) | 69.1% (inactive)
NC(=O)NC(=O)C(Cc1ccc(Cl)cc1)c1ccccc1 (stereo not given) | -1% (inactive) | 17% (inactive) | -15% (inactive) | -6% (inactive) | 8% (inactive) | -13.2% (inactive) | 1% (inactive) | 7% (inactive) | -5.75% (inactive) | 4% (inactive) | 19% (inactive) | -65.7% (inactive) | 6% (inactive) | 20% (inactive) | -52.6% (inactive) | -13% (inactive) | 5% (inactive) | 2.15% (inactive)
O=S(=O)(O)c1ccc(-c2c3nc(c(-c4ccc(S(=O)(=O)O)cc4)c4ccc([nH]4)c(-c4ccc(S(=O)(=O)O)cc4)c4nc(c(-c5ccc(S(=O)(=O)O)cc5)c5ccc2[nH]5)C=C4)C=C3)cc1 | 61% (inactive) and 82% (active) | 94% (active) and 91% (active) | 92.8% (active) and 94.3% (active) | 72% (active) and 96% (active) | 97% (active) and 95% (active) | 96.8% (active) and 87.5% (active) | 74% (active) and 68% (inactive) | 29% (inactive) and 51% (inactive) | 94.8% (active) and 91.8% (active) | 32% (inactive) and 40% (inactive) | 80% (active) and 67% (inactive) | 91.8% (active) and 91.4% (active) | 51% (inactive) and 64% (inactive) | 92% (active) and 83% (active) | 93.6% (active) and 92.8% (active) | 74% (active) and 93% (active) | 92% (active) and 93% (active) | 96% (active) and 91.2% (active)
Cc1ncc(C[n+]2cccc(CCO)c2C)c(N)n1 | 4% (inactive) and 16% (inactive) | 31% (inactive) and 48% (inactive) | 55.7% (inactive) and 46.5% (inactive) | 19% (inactive) and 11% (inactive) | 60% (inactive) and 49% (inactive) | 40.5% (inactive) and 38% (inactive) | -15% (inactive) and 10% (inactive) | 62% (inactive) and 68% (inactive) | 87.5% (active) and 64% (inactive) | 1% (inactive) and 9% (inactive) | 24% (inactive) and 18% (inactive) | 58.1% (inactive) and 24.5% (inactive) | -4% (inactive) and 5% (inactive) | 14% (inactive) and 36% (inactive) | 8.65% (inactive) and 29.9% (inactive) | 10% (inactive) and 15% (inactive) | 63% (inactive) and 48% (inactive) | 72% (active) and 71.2% (active)
O=P(C(=S)NC1CC2C=CC1C2)(c1ccccc1)c1ccccc1 (stereo not given) | 27% (inactive) | 93% (active) | 48% (inactive) | 7% (inactive) | 94% (active) | 51.1% (inactive) | 2% (inactive) | 90% (active) | 26.4% (inactive) | 12% (inactive) | 85% (active) | 73.4% (active) | -3% (inactive) | 92% (active) | 34.1% (inactive) | -31% (inactive) | 90% (active) | 86.7% (active)
CCCCCCCCCCCCCCCC(=O)NCC[N+](C)(C)C | 33% (inactive) | 99% (active) | 99.5% (active) | 52% (inactive) | 100% (active) | 99.7% (active) | 50% (inactive) | 99% (active) | 99.8% (active) | 10% (inactive) | 99% (active) | 99.2% (active) | 58% (inactive) | 100% (active) | 99.5% (active) | 36% (inactive) | 99% (active) | 99.6% (active)
Oc1cc2c(cc1C(c1ccc3c(c1)OCO3)N1CCN(C(c3ccc4c(c3)OCO4)c3cc4c(cc3O)OCO4)CC1)OCO2 (stereo not given) | 2% (inactive) | 98% (active) | 81.9% (active) | -1% (inactive) | 99% (active) | 92.8% (active) | 8% (inactive) | 98% (active) | 78.2% (active) | 8% (inactive) | 49% (inactive) | 24.4% (inactive) | 2% (inactive) | -1% (inactive) | 54.2% (inactive) | 3% (inactive) | 94% (active) | 93.2% (active)
Nc1c2ccccc2nc2ccccc12 | 51% (inactive) and 41% (inactive) | 92% (active) and 90% (active) | 94.5% (active) and 92.5% (active) | 18% (inactive) and 19% (inactive) | 66% (inactive) and 70% (active) | 60.8% (inactive) and 60.3% (inactive) | 20% (inactive) and 18% (inactive) | 73% (active) and 68% (inactive) | 75.8% (active) and 74% (active) | 25% (inactive) | 51% (inactive) and 65% (inactive) | 54.5% (inactive) and 79% (active) | 5% (inactive) and -1% (inactive) | 79% (active) and 73% (active) | 63.6% (inactive) and 75.5% (active) | 21% (inactive) and 25% (inactive) | 86% (active) | 90.6% (active) and 88.5% (active)
